Screening results as filed in PubChem.
In the library only some 2.4% were active in any assay of this set; here they are far more common.
Cruzain inh noDet – inhibitors of Trypanosoma cruzi cruzain without detergent. purified cruzain, Z-FR-AMC fluorescence, no detergent. 200,000 compounds, 2.3% hits. Potency, µM, for inactives: max response, negative = inhibition, actives largely listed as inhibitors;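 also: plate controls were enzyme without inhibitor for no effect and buffer without enzyme for full effect; nearly all actives have a fitted effect of over 40% in size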
Target sequence (P25779 123-467 limits assumed): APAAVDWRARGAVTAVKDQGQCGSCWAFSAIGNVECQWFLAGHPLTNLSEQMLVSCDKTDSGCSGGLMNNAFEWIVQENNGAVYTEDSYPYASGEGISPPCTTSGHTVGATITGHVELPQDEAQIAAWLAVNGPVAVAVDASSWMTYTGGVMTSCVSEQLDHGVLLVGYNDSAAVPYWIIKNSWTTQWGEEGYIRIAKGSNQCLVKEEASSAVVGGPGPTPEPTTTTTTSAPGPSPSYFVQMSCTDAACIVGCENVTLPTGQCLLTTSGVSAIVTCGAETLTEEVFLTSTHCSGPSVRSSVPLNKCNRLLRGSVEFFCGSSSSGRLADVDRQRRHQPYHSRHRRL
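Purified cruzain at 1.5 nM, pre-incubated 15 min with compound at room temperature in 100 mM sodium acetate pH 5.5, 5 mM DTT, 0.00005% Triton X-100. Reaction started with 2 uM Z-FR-AMC; AMC fluorescence increase over 60 s gives rate.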
Cruzain inh Det – blocks cruzain activity in presence of Triton detergent; AID 1478; 200,000 compounds, 0.43% hits; purified cruzain, Z-FR-AMC fluorescence, 0.01% Triton; Potency, µM, inactives show max response, negative = inhibition, usual class: inhibitors;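 also: plate controls were neutral wells for no effect and buffer without enzyme for full effect; nearly all actives have a fitted effect of over 40% in size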
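Sodium acetate buffer (100 mM, pH 5.5) containing 5 mM DTT and 0.01% Triton X-100 hosted 1.5 nM cruzain and test compound for 15 min at room temperature. Cleavage of 2 uM Z-FR-AMC was then tracked by fluorescence.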
Starred values were filed as active, the others as inactive; u = inconclusive. Calls follow the shape of the dose curve; as a rule, active = well fitted curve in the direction sought with a large enough effect; inconclusive = small, poorly fitted or top-dose-only effect, or another doubt; inactive = no such curve, though single readings can be large; an effect the other way counts as inactive or inconclusive. Potency is read from the fitted curve at half-maximal effect.

SMILES | Cruzain inh noDet | Cruzain inh Det
O=C(Nc1nc(-c2cccc([N+](=O)[O-])c2)cs1)C(c1ccccc1)c1ccccc1 | 10µM* | -3%
C[C@@H]1NC(=O)c2cc([N+](=O)[O-])cc(I)c2NCCCC[C@@H](C(N)=O)NC(=O)[C@H](CC(N)=O)NC1=O | 9% | -28%
COc1ccc2c(c1)-c1nc(NC(=O)c3ccc(C)cc3)sc1CC2 | u | -4%
O=C(/C=C/c1ccc2ccccc2c1)c1ccoc1 | 20µM* | 6%
COc1cc(NC(=O)CN2C(=O)NC(C)(c3ccc4ccccc4c3)C2=O)c(C)cc1[N+](=O)[O-] (stereo not given) | 20µM* | -8%
N#CC1=C(S)N=C(N)C(c2nc(-c3ccccc3)cs2)C12CCCCC2 (stereo not given) | 0% | 0%
Cc1nc(N)nc(C)c1Cc1ccccc1 | -4% | 3%
CSc1cc(-c2ccc(Cl)cc2)n(Cc2ccccc2)c(=O)c1C#N | 25µM* | 1%
Nc1nc(CN2CCN(c3ccccc3)CC2)nc(N2CCCc3ccccc32)n1 | -2% | -1%
CCC(=O)N1CCc2cc(S(=O)(=O)NC(Cc3ccccc3)C(=O)NCc3ccccc3OC)ccc21 (stereo not given) | 5% | -3%
Cc1ccc(CNC(=O)c2ccc3c(=O)n(-c4ccccc4)c(=O)[nH]c3c2)cc1 | 1% | 0%
COc1cc2c(=O)n(Cc3ccccc3)c(=O)n(CC(=O)NCCc3ccccc3)c2cc1OC | u | 6%
Cc1sc(NC(=O)CN(C)C2CCCCC2)nc1-c1ccc2c(c1)CCN2S(=O)(=O)c1ccccc1 | 32µM* | -5%
Cc1cccn2c3c(c(=O)nc12)C(c1cccc(F)c1)CC(=O)N3 (stereo not given) | 5% | 1%
COc1cc2[nH]c(=O)n(CCCC(=O)N3CC=C(c4ccccc4)CC3)c(=O)c2cc1OC | u | -7%
CCOC(=O)C1(C)C=C(Nc2ccc(OC)cc2)C(=O)N1c1ccc(OC)cc1 (stereo not given) | 16µM* | 6%
Cc1ccc(N=Nc2c(O)n(CN3CCOCC3)c3ccccc23)cc1 | -19% | -1%
O=C(NCc1ccco1)c1ccc2c(c1)N(Cc1ccc(Cl)cc1)C(=O)c1ccccc1S2(=O)=O | 25µM* | -4%
CCOC(=O)c1[nH]c2ccc(F)cc2c1NC(=O)Nc1ccccc1OC | 7.9µM* | 1%
Clc1ccc(/C=N/Nc2nnc(Cl)c3ccccc23)cc1 | 25µM* | -1%
Cc1c(C(c2cccc(O)c2)c2c(C)n(C)n(-c3ccccc3)c2=O)c(=O)n(-c2ccccc2)n1C | -9% | -1%
CC1CCN(CCc2nc3cc(NS(=O)(=O)c4ccc(F)cc4)ccc3n2C)CC1 | -3% | 4%
COc1cc(/C=C/c2nc(C#N)c(N3CCN(C)CC3)o2)cc(OC)c1OC | 13µM* | -1%
COc1ccc(/C=N/NC(=O)c2cccc(NC(=O)c3ccc(Cl)cc3)c2)c(OC)c1 | u | -7%
Cc1cccc(CCNC(=O)CCc2c(C)nc3c(-c4ccc(F)cc4)c(C)nn3c2C)c1 | 15% | 1%
SMILES | Cruzain inh noDet | Cruzain inh Det
O=C(/C=C/c1ccc(Cl)c([N+](=O)[O-])c1)Nc1ccc(N2CCCC2)c(Cl)c1 | 20µM* | -2%
N#C/C(=C/c1ccc(N2CCCC2)c([N+](=O)[O-])c1)c1nc2ccccc2[nH]1 | -21% | -1%
COc1ccc(OC)c(Nc2nc(-c3sc(NC(=O)C(C)(C)C)nc3C)cs2)c1 | -2% | -1%
Cc1ccc(Cn2cc(/C=N/Nc3ccc([N+](=O)[O-])cn3)c3ccccc32)cc1 | 6.3µM* | -4%
Oc1ccc(-c2nc3c4c(ncn3n2)-c2ccccc2CC42CCCC2)cc1 | u | 3%
CC1(C)CC(=O)c2cn3ncnc3nc2C1 | -4% | 1%
O=C(/C(=C(/[O-])c1ccccc1)[n+]1ccccc1)c1ccc([N+](=O)[O-])cc1 | -19% | -5%
O=C(OCc1cc(=O)n2nc(-c3cccs3)sc2n1)c1ccccc1 | -7% | -5%
O=C(CC1CCCCC1)Nc1ncn[nH]1 | -4% | -2%
CCOC(=O)c1[nH]c(CSc2nnc(-c3ccc(OC)cc3)o2)c(C(=O)OCC)c1C | 0% | -3%
CNc1cc(-c2ccccc2C)ncn1 | -7% | 2%
Fc1ccc(N/N=C(/c2ccccc2)c2ccccn2)cc1 | 4% | -10%
Cc1ccc(OCCSCc2nnc(NC(=O)Nc3cccc(Cl)c3)s2)cc1 | 16µM* | -1%
Cc1cc(C)c(S(=O)(=O)N2CCN(c3ccc([N+](=O)[O-])c(NCC4CCCO4)c3)CC2)c(C)c1 (stereo not given) | u | -8%
CC(C)c1cc(C(N)=O)c(NC(=O)c2cccc(COc3ccc(Cl)cc3)c2)s1 | 20µM* | -3%
Cc1cc(Cl)ccc1OCCCC(=O)NCc1cccs1 | 6% | -7%
Cc1ccc(N/N=C(\Cc2nc3ccccc3[nH]2)c2ccccc2)cc1 | 25µM* | -3%
CC(C)CC(C(=O)Nn1cnnc1)N1C(=O)c2ccccc2C1=O (stereo not given) | -2% | 0%
COc1ccccc1NC(=O)CCn1c(=O)oc2cc(Cl)ccc21 | -1% | -1%
COc1ccc(S(=O)(=O)Cc2ccc(C(=O)NCc3cccnc3)o2)cc1 | -12% | 4%
CCNc1nc(NOC)nc(OCC#N)n1 | -3% | -1%
COc1ccccc1Nc1nc(-c2ccccc2)c(CC(=O)O)s1 | 25µM* | -13%
Cn1nnc(C(O)CNCc2cccs2)n1 (stereo not given) | 3% | 3%
Cc1onc(-c2ccccc2)c1C(=O)N/N=C/c1cc(Br)c(Br)o1 | 2% | -8%
Cc1nc(N)sc1-c1csc(N(C)c2ccc(O)cc2)n1 | 5µM* | 13µM*
SMILES | Cruzain inh noDet | Cruzain inh Det
Cc1ccc([N+](=O)[O-])cc1S(=O)(=O)NCc1cccnc1 | 11% | -2%
Cc1ccc(-c2nnn(CC(=O)N(Cc3cccs3)C(C(=O)NC3CCCC3)c3ccco3)n2)o1 (stereo not given) | 4% | 7%
COc1ccc(CCNc2oc(/C=C/c3cc(OC)c(OC)c(OC)c3)nc2C#N)cc1OC | -16% | -8%
CCOC(=O)c1ccc(CN(Cc2ccc(Br)cc2)S(=O)(=O)c2cccc(C(F)(F)F)c2)cc1 | -9% | 1%
N/C(=N\OC(=O)CCCc1ccccc1)c1ccccn1 | -1% | -3%
CCSc1nnc(NC(=O)c2ccc3c(c2)OCO3)s1 | 25µM* | -1%
CCCCCC(=O)N(O)C1CC(=O)N(c2ccccc2)C1=O (stereo not given) | -2% | 1%
O=C(c1ccc2c(c1)OCO2)c1cn(Cc2ccc(Cl)cc2)c2ccc(F)cc2c1=O | 25µM* | -3%
CCOC(=O)c1c(C)[nH]c(C)c1S(=O)(=O)N1CCCC(C(=O)Nc2ncccc2C)C1 (stereo not given) | 0% | 1%
Nc1nc(NCC2CCCO2)nc(Nc2ccc(F)cc2)c1[N+](=O)[O-] (stereo not given) | -13% | -6%
CCOc1ccc2[nH]c(=O)c(CN(Cc3ccco3)Cc3nnnn3Cc3ccccc3)cc2c1 | 17% | -7%
Cc1nnc(NC(=O)CC(CN(C)S(=O)(=O)c2ccccc2)c2ccccc2)s1 (stereo not given) | 8% | -4%
CC(C)c1ccc(NC(=O)CCn2c(=O)c3cccn3c3ccccc32)cc1 | 28% | -7%
Cc1ccc(S(=O)(=O)c2cc(OC(=O)c3ccco3)ccc2OC(=O)c2ccco2)cc1 | -20% | -5%
COc1ccc(-c2nc(-c3ccccc3)c(-c3ccccc3)[nH]2)cc1Br | 3.2µM* | 0%
